Inconclusive results are not listed. A call without a number means that no potency is given here. Active and inactive are the calls of the source. Calls follow the shape of the full dose curve.
Potency is read from the fitted curve at half-maximal effect.

A short description of the test: qHTS assay for small molecule agonists of the p53 signaling pathway (AID 651631). Also: nearly all actives have a fitted effect of over 15% in size. The conditions noted are these: HCT-116 p53RE-bla reporter, beta-lactamase FRET ratio, 16 h; series mostly up to 73.3 µM. From the text: U.S. Tox21 Program National Center for Advancing Translational Sciences [NCATS] NIH Chemical Genomics Center [NCGC] U.S. Environmental Protection Agency [EPA] National Institutes of Environmental Health Sciences [NIEHS] National Toxicology Program [NTP] U.S. Food and Drug Administration [FDA] Tox21 Assay Overview: p53, a tumor suppressor protein, is activated following cellular insult, including DNA damage and other cellular stresses. The activation of p53 regulates cell fate by inducing DNA repair, cell cycle arrest, apoptosis, or cellular senescence. The activation of p53, therefore, is a good indicator of DNA damage and other cellular stresses. The CellSensor p53RE-bla HCT-116 cell line (Invitrogen) contains a stably integrated beta-lactamase reporter gene under control of the p53 response elements. The activation of the reporter gene under culture conditions can be detected by fluorescence intensity. This cell line was used to screen the Tox21 compound library in a 1536-well plate format and to identify agonists that activate the p53 signaling pathway.
Tox21 Assay Protocol Summary: The p53RE-bla cells were dispensed at 4,000 cells/5 ul/well in 1536-well black wall/clear bottom plates using a Multidrop dispenser. After the assay plates were incubated at a 37 C/5% CO2 incubator for 5 hours, 23 nL of compounds dissolved in DMSO, positive controls or DMSO only was transferred to the assay plate by a pin tool. The plates were incubated at 37 C for 16 hours. After 1 uL of LiveBLAzerTM B/G FRET substrate was added using a Flying Reagent Dispenser, the plates were incubated at room temperature for 2 hours, and fluorescence intensity was measured by an Envision plate reader.
A general note: Quantitative high-throughput screening tests each substance at several concentrations.
As for `CC(C=O)Cc1ccc2c(c1)OCO2` (stereo not given), the Potency entry was “inactive”.

As to `CN1CCN(C(=O)O[C@H]2c3nccnc3C(=O)N2c2ccc(Cl)cn2)CC1`, the Potency entry is “inactive”.

As for `BrCCCCCCBr`, the Potency result is “inactive”.

`CCC/C(=N\OCC)C1=C(O)CC(CC(C)SCC)CC1=O` (stereo not given): the Potency entry was “inactive”.

For `CCCSC(=O)Cl`, the Potency result was “inactive”.

For `CC(Cl)(Cl)[N+](=O)[O-]`, the Potency result is “inactive”.

As for `COC(C)(C)C`, the Potency entry is “inactive”.

For the compound `Cc1cc(C)nc(Nc2ccccc2)n1`, the Potency entry is “inactive”.

For the compound `COc1cc(OC)nc(Sc2cccc(Cl)c2C(=O)O)n1`, the Potency entry was “inactive”.

On to `CS(=O)(=O)c1cc(C(F)(F)F)ccc1C(=O)c1cnoc1C1CC1`, for which the Potency entry is “inactive”.

For the compound `CC1CCCCC1NC(=O)Nc1ccccc1` (stereo not given), the Potency result was “inactive”.

For the compound `C=C(C)[C@@H]1CC=C(C=O)CC1`, the Potency entry was “inactive”.

With `NC(=S)C(N)=S`, the Potency result was “inactive”.

`ClC(Cl)(Cl)C(Cl)(Cl)Cl`: the Potency result was “inactive”.

On to `CC(C)[N+](=O)[O-]`, for which the Potency entry is “inactive”.

In the case of `c1cc[c]([Hg][c]2ccccc2)cc1`, the Potency was 15.4 µM (active).

Turning to `CC(C)CP(=S)(S)CC(C)C`, the Potency entry is “inactive”.

As for `ClCC(Cl)Cl`, the Potency result was “inactive”.

For the compound `CCCCOC(=O)[C@@H](C)Oc1ccc(Oc2ccc(C#N)cc2F)cc1`, the Potency entry was “inactive”.

As for `CCC(=O)c1ccccc1`, the Potency entry was “inactive”.

As to `C[N+](=O)[O-]`, the Potency entry was “inactive”.

Regarding `CC(C)(C)C(=O)C(Oc1ccc(Cl)cc1)n1cncn1` (stereo not given), the Potency result was “inactive”.

Take `CCOP(=S)(Oc1cnc(C(C)(C)C)nc1)OC(C)C` (stereo not given): the Potency entry is “inactive”.

Turning to `O=NN1CCCCC1`, the Potency entry is “inactive”.

For the compound `CC(C)COP(=O)(OCC(C)C)OCC(C)C`, the Potency result is “inactive”.

As to `CCOP(=S)(OCC)Oc1cc(-c2ccccc2)on1`, the Potency result was “inactive”.

For `CN(N=O)C(N)=O`, the Potency result is “inactive”.

As for `CCOC(=O)NC(=S)Nc1ccccc1NC(=S)NC(=O)OCC`, the Potency is 61.1 µM (active).

Turning to `C[C@H]1CCC[C@H](O)CCCCCc2cc(O)cc(O)c2C(=O)O1`, the Potency entry was “inactive”.

Take `CSc1nc(N=[N+]=[N-])nc(NC(C)C)n1`: the Potency result was “inactive”.

Take `C#C[C@]1(O)C=C[C@H]2[C@@H]3CCC4=CC(=O)CC[C@@H]4[C@H]3CC[C@@]21CC`: the Potency result was “inactive”.

On to `NC(=O)O`, for which the Potency result was “inactive”.

With `CCC1(c2ccccc2)C(=O)NC(=O)NC1=O`, the Potency result was “inactive”.

Consider `OCCSCSCCO`, for which the Potency entry is “inactive”.

Turning to `CC1CCC(=O)O1` (stereo not given), the Potency result is “inactive”.

In the case of `CNC(=O)O/N=C(\C)SC`, the Potency result is “inactive”.

For the compound `O=[N+]([O-])c1cccc2cccnc12`, the Potency result is “inactive”.

For the compound `O=S(=O)(O)C(F)(F)C(F)(F)C(F)(F)C(F)(F)C(F)(F)C(F)(F)F`, the Potency entry was “inactive”.

On to `CCCCOC(=O)c1ccccc1C(=O)O`, for which the Potency entry was “inactive”.

Take `Cc1coc2c1CCC(C)C2` (stereo not given): the Potency result is “inactive”.

The values are drawn from PubChem BioAssay (Tox21).
